The panel holds about 83,000 compounds, 20% with a hit somewhere; the sample as a whole holds those more often.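 Plates (96-well) were seeded with cells, treated with compound at one concentration, and incubated for 48 hours before percent growth was determined.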 Active and inactive are the calls of the source. The calls were made as follows: active = growth percent below 10; inactive = the rest.
How the values were obtained:
Experiment in all cases: NCI-60 one-dose screen, 48 h (100 = growth as untreated, 0 = no growth, -100 = all killed)
[1] = system: SR leukemia; details: 10 µM unless noted
[2] = system: RPMI-8226 leukemia; details: 10 µM unless noted
[3] = system: OVCAR-8 ovarian; details: 10 µM unless noted
[4] = system: OVCAR-5 ovarian; details: 10 µM unless noted
[5] = system: OVCAR-4 ovarian; details: 10 µM unless noted
[6] = system: SK-OV-3 ovarian; details: 10 µM unless noted
[7] = system: OVCAR-3 ovarian; details: 10 µM unless noted
[8] = system: NCI/ADR-RES ovarian; details: 10 µM unless noted
[9] = system: T-47D breast; details: 10 µM unless noted
[10] = system: MDA-MB-435 melanoma; details: 10 µM unless noted
[11] = system: SW-620 colon; details: 10 µM unless noted
[12] = system: MCF7 breast; details: 10 µM unless noted
[13] = system: HCT-116 colon; details: 10 µM unless noted
[14] = system: HCC-2998 colon; details: 10 µM
[15] = system: KM12 colon; details: 10 µM unless noted
[16] = system: BT-549 breast; details: 10 µM unless noted
[17] = system: IGROV1 ovarian; details: 10 µM unless noted
[18] = system: HS 578T breast; details: 10 µM

Measured: growth

Cn1cc(-c2ccc(F)c(C(F)(F)F)c2)nc1C1CCN(c2ncnc3[nH]ncc23)CC1
inactive: [1] 55.4% | [2] 82.3% | [3] 47.8% | [4] 85.8% | [5] 80.4% | [6] 55.5% | [7] 89.6% | [8] 61.2% | [9] 25.8% | [10] 93.3% | [11] 89.2% | [12] 61.4% | [13] 68.9% | [14] 95.5% | [15] 73.5%

Cn1cnc2c(F)c(Nc3ccc(Br)cc3F)c(C(=O)NOCCO)cc21
active: [4] 9.55% | [14] 0.38%
inactive: [1] 64.6% | [2] 63.5% | [3] 65.8% | [5] 55.9% | [6] 50.2% | [7] 106% | [8] 69.1% | [9] 81.9% | [16] 81.7% | [10] 32.5% | [11] 21% | [12] 87.3% | [13] 19% | [15] 27.5%

CO[C@@H](C(=O)N1Cc2[nH]nc(NC(=O)c3ccc(N4CCN(C)CC4)cc3)c2C1)c1ccccc1
inactive: [2] 44% | [7] 40.6% | [8] 81.7% | [10] 19.5% | [11] 21.5% | [12] 17.7% | [14] 26.4%
active: [1] -1.07% | [3] 5.58% | [4] 4.9% | [5] 9.35% | [6] 7.44% | [9] -16.3% | [16] -10.8% | [13] -35.7% | [15] -28.7%

N#Cc1ccc(-n2nnc3ccccc32)cc1C#N
inactive: [2] 101% | [3] 99% | [4] 110% | [5] 110% | [6] 98.8% | [17] 104% | [7] 101% | [18] 105% | [8] 101% | [9] 86.3% | [16] 106% | [10] 85.3% | [11] 94.4% | [12] 82% | [13] 102% | [14] 104% | [15] 96.4%

O=C(Nc1ccc(C(=O)Nc2ccc(C3=NCCCN3)cc2)cc1)Nc1ccc(C2=NCCCN2)cc1
inactive: [1] 44.5% | [3] 57.4% | [4] 93.2% | [5] 65.5% | [6] 97.8% | [17] 99.7% | [7] 103% | [18] 91.3% | [9] 45.2% | [16] 76.1% | [10] 103% | [11] 101% | [12] 70.8% | [13] 63.9% | [14] 101% | [15] 88.9%

Cc1nn(-c2ccccc2)c2c1N=c1s/c(=C\c3cn(-c4ccccc4)nc3-c3ccc(Cl)cc3)c(=O)n1C(C)N2 (configuration not stated)
inactive: [1] 123% | [2] 49% | [4] 101% | [5] 93.2% | [6] 102% | [7] 109% | [18] 87.8% | [8] 97.8% | [9] 103% | [16] 105% | [10] 88.6% | [11] 103% | [12] 90.6% | [13] 75.2% | [15] 91.8%

CCCC(=O)OCC1OC(n2cnc3c(=S)nc(N)[nH]c32)C(OC(=O)CCC)C1OC(=O)CCC (configuration not stated)
inactive: [4] 38.4% | [5] 20.6% | [18] 29.9% | [8] 40.2% | [9] 33.4% | [16] 34.2% | [10] 36.3% | [11] 52% | [12] 17.8% | [13] 24.7% | [15] 41%
active: [1] 6.99% | [3] 6.16% | [6] 5.91% | [7] 6.47%

CC1CCC(n2cnc3c(Cl)ncnc32)O1 (configuration not stated)
inactive: [1] 104% | [3] 91.4% | [4] 93.9% | [5] 104% | [6] 98.6% | [7] 97.1% | [18] 88.1% | [8] 101% | [9] 91.1% | [16] 89.6% | [10] 99.6% | [11] 106% | [12] 90.1% | [13] 89.3% | [14] 103% | [15] 106%

COC(=O)c1[nH]cnc1/N=N/N(C)CCO
inactive: [1] 75.4% | [3] 109% | [4] 92.9% | [5] 105% | [6] 98.3% | [17] 109% | [7] 99% | [8] 95.9% | [9] 91.1% | [16] 98.4% | [10] 112% | [11] 102% | [12] 96% | [13] 93.5% | [15] 106%
active: [18] -26.7%

Source: PubChem BioAssay (NCI)
